From the supplement of paper PMC10849652
About 7,900 targets were measured; listed, in parts, are those with a hit and a random draw of the rest. About 0.6% of all pairs of compound and target were hits.

Legend:
Experiment in all cases: log2 fold change, soluble protein after heating vs DMSO (PISA); higher = thermal stabilisation; K562 cells, 10 uM, 30 min; active = over 0.2 and 3.5 SD of the protein, either way, in both replicates (recomputed)
[1] = compound: CC[C@@H]1C(=O)N(C)c2cnc(Nc3ccc(C(=O)NC4CCN(C)CC4)cc3OC)nc2N1C1CCCC1
Summary of the method: (§1)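 Soluble protein was defined as the supernatant after 21,000xg for 90 min. It came from K562 cells at 2×10^6 cells/mL given 10 μM compound for 30 min, heated in aliquots for 3 min across 48°C-58°C, pooled, and extracted in PBS with 0.5% NP-40 at 4°C, and was quantified by TMTpro 16plex LC-MS/MS with equalised channel sums. Thermal stability against control samples, from duplicates, is reported as log2 fold change.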

volasertib = compound: CC[C@@H]1C(=O)N(C)c2cnc(Nc3ccc(C(=O)N[C@H]4CC[C@H](N5CCN(CC6CC6)CC5)CC4)cc3OC)nc2N1C(C)C [volasertib]
Summary of the method: as §1

[2] = compound: CC[C@H](C)N1C=C(C2=C(C=C(C=C21)C3=CN=C(C=C3)N4CCNCC4)C(=O)NCC5=C(C=C(NC5=O)C)C)C
Summary of the method: as §1

epoxomicin = compound: CC[C@H](C)[C@@H](C(=O)N[C@@H]([C@@H](C)O)C(=O)N[C@@H](CC(C)C)C(=O)[C@]1(CO1)C)NC(=O)[C@H]([C@@H](C)CC)N(C)C(=O)C [epoxomicin]
Summary of the method: as §1

[3] = compound: CCn1c(C(=O)N(C2CC2)C2CC2)cc2c3c(ncn3C)c(Nc3cc(C)n(C)n3)nc21
Summary of the method: as §1

[4] = compound: CCn1cc(-c2ccnc3[nH]c(-c4cccc(CN(C)C)c4)cc23)c(-c2ccc(NC(=O)N(C)C)cc2)n1
Summary of the method: as §1

[5] = compound: CN(C)CC(=O)Nc1ccc2[nH]c(=O)c3ccccc3c2c1
Summary of the method: as §1

[6] = compound: CN1C2=C(C3=C1C(=O)N(N=C3)CC4=CC(=CC=C4)N)SC(=C2)S(=O)C
Summary of the method: as §1

[7] = compound: CN1CCC(CNc2ccc3ncc(-c4cccc(OC(F)(F)F)c4)n3n2)CC1
Summary of the method: as §1

saracatinib = compound: CN1CCN(CCOc2cc(OC3CCOCC3)c3c(Nc4c(Cl)ccc5c4OCO5)ncnc3c2)CC1 [saracatinib]
Summary of the method: as §1

sotrastaurin = compound: CN1CCN(c2nc(C3=C(c4c[nH]c5ccccc45)C(=O)NC3=O)c3ccccc3n2)CC1 [sotrastaurin]
Summary of the method: as §1

alvocidib = compound: CN1CC[C@H](c2c(O)cc(O)c3c(=O)cc(-c4ccccc4Cl)oc23)[C@H](O)C1 [alvocidib]
Summary of the method: as §1

Tubastatin A = compound: CN1CCc2c(c3ccccc3n2Cc2ccc(C(=O)NO)cc2)C1 [Tubastatin A]
Summary of the method: as §1

[8] = compound: CNC(=O)C1=CC=CC=C1NC2=NC(=NC=C2Cl)NC3=C(C=C(C=C3)N4CCOCC4)OC
Summary of the method: as §1

defactinib = compound: CNC(=O)c1ccc(Nc2ncc(C(F)(F)F)c(NCc3nccnc3N(C)S(C)(=O)=O)n2)cc1 [defactinib]
Summary of the method: as §1

rucaparib = compound: CNCc1ccc(-c2[nH]c3cc(F)cc4c3c2CCNC4=O)cc1 [rucaparib]
Summary of the method: as §1

[9] = compound: CNc1nc(-c2ccc3c(N)n[nH]c3c2)cc(N2C[C@@H](C(=O)NC3CCCCC3)CC[C@H]2C)n1
Summary of the method: as §1

encorafenib = compound: COC(=O)N[C@@H](C)CNc1nccc(-c2cn(C(C)C)nc2-c2cc(Cl)cc(NS(C)(=O)=O)c2F)n1 [encorafenib]
Summary of the method: as §1

[10] = compound: COC(=O)[C@H](CCSC)NC(=O)C1=C(C=C(C=C1)NC[C@H](CS)N)C2=CC=CC=C2
Summary of the method: as §1

rosiglitazone = compound: CN(CCOC1=CC=C(C=C1)C[C@H]2C(=O)NC(=O)S2)C3=CC=CC=N3 (racemic) [rosiglitazone]
Summary of the method: as §1

Measured: log2 fold change

NEK3 (UniProt P51956)
UniProt P51956, sequence (P51956 whole entry, looked up): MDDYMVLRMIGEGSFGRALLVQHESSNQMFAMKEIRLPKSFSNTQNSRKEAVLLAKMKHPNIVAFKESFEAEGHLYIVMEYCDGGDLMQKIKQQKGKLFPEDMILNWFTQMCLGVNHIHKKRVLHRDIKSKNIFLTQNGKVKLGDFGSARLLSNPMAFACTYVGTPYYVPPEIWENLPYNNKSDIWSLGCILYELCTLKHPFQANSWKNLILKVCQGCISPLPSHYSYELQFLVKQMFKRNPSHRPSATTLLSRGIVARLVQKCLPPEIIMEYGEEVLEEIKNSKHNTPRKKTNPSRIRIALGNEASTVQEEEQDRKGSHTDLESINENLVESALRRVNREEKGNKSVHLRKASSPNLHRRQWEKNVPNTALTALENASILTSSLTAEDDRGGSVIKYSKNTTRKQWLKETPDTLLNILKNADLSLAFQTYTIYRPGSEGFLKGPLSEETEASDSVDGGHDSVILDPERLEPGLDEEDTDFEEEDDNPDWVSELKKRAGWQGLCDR
inactive: [1] -0.046 | volasertib -0.162 | [2] 0.167 | epoxomicin 0.067 | [3] -0.024 | [4] -0.125 | [5] 0.014 | [6] 0.002 | saracatinib 0.022 | sotrastaurin -0.125 | alvocidib -0.169 | Tubastatin A -0.194 | [8] -0.027 | defactinib -0.182 | rucaparib -0.013 | [9] 0.007 | encorafenib 0 | [10] 0.036
active: [7] -0.465

MMADHC (UniProt Q9H3L0)
UniProt Q9H3L0, sequence (Q9H3L0 whole entry, looked up): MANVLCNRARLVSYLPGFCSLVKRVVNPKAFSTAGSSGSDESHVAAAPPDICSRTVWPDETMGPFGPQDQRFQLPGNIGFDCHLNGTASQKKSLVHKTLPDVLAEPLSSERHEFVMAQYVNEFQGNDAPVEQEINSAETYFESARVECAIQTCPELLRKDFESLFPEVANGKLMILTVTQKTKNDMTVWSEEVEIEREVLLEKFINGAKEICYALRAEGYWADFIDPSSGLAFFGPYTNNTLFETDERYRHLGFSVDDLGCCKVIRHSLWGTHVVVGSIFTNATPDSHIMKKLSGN
inactive: [1] -0.024 | [2] 0.087 | [3] -0.013 | [4] 0.03 | [5] 0.006 | rosiglitazone 0.015 | [6] 0.047 | [7] 0.181 | saracatinib -0.044 | alvocidib 0.031 | Tubastatin A 0.07 | [8] -0.011 | defactinib -0.061 | rucaparib 0.139 | [9] 0.062 | encorafenib -0.031 | [10] -0.011
active: volasertib -0.482

MLX (UniProt Q9UH92)
UniProt Q9UH92, sequence (Q9UH92 whole entry, looked up): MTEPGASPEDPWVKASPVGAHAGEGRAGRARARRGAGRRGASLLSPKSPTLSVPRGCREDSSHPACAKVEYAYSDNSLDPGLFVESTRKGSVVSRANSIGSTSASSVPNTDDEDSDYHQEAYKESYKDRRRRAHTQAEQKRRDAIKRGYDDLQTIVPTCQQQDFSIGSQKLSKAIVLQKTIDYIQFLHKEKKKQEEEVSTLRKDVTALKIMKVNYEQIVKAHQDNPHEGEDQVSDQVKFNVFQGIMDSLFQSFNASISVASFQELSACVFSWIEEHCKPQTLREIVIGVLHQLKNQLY
active: volasertib -0.734
inactive: [1] 0.047 | [2] -0.007 | epoxomicin 0.162 | [3] -0.04 | [4] 0 | rosiglitazone 0.052 | [6] 0.142 | [7] -0.315 | saracatinib -0.171 | sotrastaurin -0.084 | alvocidib -0.037 | Tubastatin A 0.075 | [8] -0.149 | rucaparib -0.169 | [9] 0.004 | encorafenib 0.149

NKAP (UniProt Q8N5F7)
UniProt Q8N5F7, sequence (Q8N5F7 whole entry, looked up): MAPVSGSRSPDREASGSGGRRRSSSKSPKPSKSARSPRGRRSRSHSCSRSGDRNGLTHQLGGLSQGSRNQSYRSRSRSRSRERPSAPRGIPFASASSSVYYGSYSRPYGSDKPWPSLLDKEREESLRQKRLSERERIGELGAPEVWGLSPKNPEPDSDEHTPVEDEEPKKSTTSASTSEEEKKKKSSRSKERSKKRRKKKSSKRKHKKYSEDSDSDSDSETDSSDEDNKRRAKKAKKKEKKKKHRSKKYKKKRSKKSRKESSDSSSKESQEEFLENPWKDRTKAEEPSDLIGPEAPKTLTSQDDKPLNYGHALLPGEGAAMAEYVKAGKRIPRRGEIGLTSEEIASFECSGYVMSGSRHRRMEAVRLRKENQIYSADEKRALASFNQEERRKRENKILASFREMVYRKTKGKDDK
inactive: [1] 0.026 | volasertib -0.3 | [2] 0.082 | epoxomicin -0.109 | [3] -0.028 | [4] 0.092 | [5] 0.052 | rosiglitazone 0.024 | [6] -0.025 | [7] -0.164 | saracatinib 0.067 | alvocidib -0.142 | Tubastatin A 0.093 | [8] -0.296 | defactinib 0.092 | rucaparib 0.055 | [9] 0.085 | encorafenib 0.149 | [10] 0.039

MSL1 (UniProt Q68DK7)
inactive: [1] 0.077 | volasertib 0.002 | [2] -0.19 | epoxomicin 0.007 | [3] -0.161 | [4] -0.26 | [5] -0.087 | rosiglitazone 0.028 | [6] 0.098 | [7] -0.161 | saracatinib -0.026 | sotrastaurin 0.052 | [8] -0.253 | defactinib -0.069 | rucaparib -0.042 | [9] 0.04 | encorafenib -0.088 | [10] -0.017

NA (UniProt B2RBV5)
inactive: [1] 0.135 | volasertib 0.163 | [2] 0.049 | [4] 0.128 | rosiglitazone -0.009 | [7] -0.08 | sotrastaurin -0.057 | rucaparib -0.16 | encorafenib -0.09
active: epoxomicin 0.593

OSBPL3 (UniProt Q9H4L5)
UniProt Q9H4L5, sequence (Q9H4L5 whole entry, looked up): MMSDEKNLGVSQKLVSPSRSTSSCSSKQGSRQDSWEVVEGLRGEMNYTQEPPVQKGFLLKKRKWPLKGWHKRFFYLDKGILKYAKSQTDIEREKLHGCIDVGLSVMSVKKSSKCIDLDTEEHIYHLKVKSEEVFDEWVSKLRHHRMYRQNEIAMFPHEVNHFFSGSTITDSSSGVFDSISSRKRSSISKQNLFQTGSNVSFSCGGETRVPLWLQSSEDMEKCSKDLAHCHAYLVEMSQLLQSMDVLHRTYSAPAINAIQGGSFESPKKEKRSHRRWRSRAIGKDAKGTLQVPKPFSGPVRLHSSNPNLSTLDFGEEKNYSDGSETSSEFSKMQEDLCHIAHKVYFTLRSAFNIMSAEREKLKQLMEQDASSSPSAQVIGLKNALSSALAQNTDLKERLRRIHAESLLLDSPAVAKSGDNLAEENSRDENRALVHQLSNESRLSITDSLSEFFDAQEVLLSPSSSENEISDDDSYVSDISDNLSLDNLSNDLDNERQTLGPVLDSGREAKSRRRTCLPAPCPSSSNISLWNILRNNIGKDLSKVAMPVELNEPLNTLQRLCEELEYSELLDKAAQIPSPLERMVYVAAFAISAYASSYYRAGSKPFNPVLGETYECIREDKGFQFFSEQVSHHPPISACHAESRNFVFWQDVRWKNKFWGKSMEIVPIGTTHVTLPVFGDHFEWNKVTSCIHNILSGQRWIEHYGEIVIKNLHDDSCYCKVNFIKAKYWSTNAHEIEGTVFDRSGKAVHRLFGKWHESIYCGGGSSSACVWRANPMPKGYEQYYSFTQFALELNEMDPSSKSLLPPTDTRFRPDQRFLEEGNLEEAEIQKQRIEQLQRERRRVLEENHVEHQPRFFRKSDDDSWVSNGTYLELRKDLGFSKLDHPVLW
inactive: [1] 0.136 | volasertib 0.621 | [2] -0.126 | epoxomicin -0.37 | [3] -0.235 | [5] 0 | [6] 0.164 | saracatinib -0.284 | sotrastaurin -0.414 | alvocidib 0.234 | Tubastatin A 0.219 | [8] 0.312 | defactinib 0.127 | rucaparib 0.518 | [9] 0.122 | encorafenib 0.006 | [10] -0.11

MT-ND4 (UniProt P03905)
active: [4] 0.391
inactive: [1] 0 | volasertib -0.102 | [2] -0.028 | epoxomicin 0 | [3] -0.071 | [5] -0.025 | rosiglitazone 0.159 | [6] -0.065 | [7] 0.029 | saracatinib 0.048 | sotrastaurin -0.025 | alvocidib -0.022 | Tubastatin A 0.061 | [8] 0.053 | defactinib -0.143 | rucaparib -0.077 | [9] -0.145 | encorafenib 0.058 | [10] 0.057

NMU (UniProt P48645)
UniProt P48645, sequence (P48645 whole entry, looked up): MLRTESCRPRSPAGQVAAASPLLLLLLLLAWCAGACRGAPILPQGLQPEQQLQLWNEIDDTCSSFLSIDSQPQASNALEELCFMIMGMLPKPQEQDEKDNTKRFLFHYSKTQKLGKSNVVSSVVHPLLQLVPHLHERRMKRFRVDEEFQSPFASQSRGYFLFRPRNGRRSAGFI
inactive: [1] 0.094 | volasertib 0.072 | [2] 0 | epoxomicin 0.077 | [3] -0.044 | [4] 0.008 | [5] -0.017 | rosiglitazone -0.021 | [6] -0.008 | [7] 0.271 | saracatinib -0.017 | alvocidib 0.044 | Tubastatin A 0.149 | [8] -0.055 | defactinib -0.08 | rucaparib -0.076 | [9] -0.09 | encorafenib 0.034 | [10] -0.042

NUDT6 (UniProt P53370)
inactive: [1] 0.177 | volasertib 0.041 | [2] -0.289 | epoxomicin 0.031 | [3] 0.016 | [5] -0.055 | [6] -0.132 | saracatinib 0.063 | alvocidib 0.165 | Tubastatin A 0.098 | [8] 0.014 | defactinib 0.066 | rucaparib -0.38 | [9] -0.023 | encorafenib -0.024 | [10] -0.087

NOS1AP (UniProt O75052)
UniProt O75052, sequence (O75052 whole entry, looked up): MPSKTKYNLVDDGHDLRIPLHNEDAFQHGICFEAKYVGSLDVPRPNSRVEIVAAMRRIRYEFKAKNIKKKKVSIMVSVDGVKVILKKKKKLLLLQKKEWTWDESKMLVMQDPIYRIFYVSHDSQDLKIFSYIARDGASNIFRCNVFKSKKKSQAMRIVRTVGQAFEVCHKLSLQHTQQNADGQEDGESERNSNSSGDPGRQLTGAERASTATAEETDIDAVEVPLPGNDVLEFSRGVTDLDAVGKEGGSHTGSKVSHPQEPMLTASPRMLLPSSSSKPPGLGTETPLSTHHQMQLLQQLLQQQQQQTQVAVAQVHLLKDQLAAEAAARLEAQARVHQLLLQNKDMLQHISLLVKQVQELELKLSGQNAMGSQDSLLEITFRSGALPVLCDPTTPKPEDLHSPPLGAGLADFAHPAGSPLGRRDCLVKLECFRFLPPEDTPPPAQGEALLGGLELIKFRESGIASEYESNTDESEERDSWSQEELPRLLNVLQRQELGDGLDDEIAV
inactive: [1] 0.092 | volasertib 0.035 | epoxomicin 0.056 | [3] 0.04 | [5] 0.225 | rosiglitazone -0.001 | alvocidib 0.179 | Tubastatin A -0.112 | [8] -0.089 | defactinib 0.193 | rucaparib -0.403 | encorafenib 0.092 | [10] -0.074

MSH3 (UniProt P20585)
UniProt P20585, sequence (P20585 whole entry, looked up): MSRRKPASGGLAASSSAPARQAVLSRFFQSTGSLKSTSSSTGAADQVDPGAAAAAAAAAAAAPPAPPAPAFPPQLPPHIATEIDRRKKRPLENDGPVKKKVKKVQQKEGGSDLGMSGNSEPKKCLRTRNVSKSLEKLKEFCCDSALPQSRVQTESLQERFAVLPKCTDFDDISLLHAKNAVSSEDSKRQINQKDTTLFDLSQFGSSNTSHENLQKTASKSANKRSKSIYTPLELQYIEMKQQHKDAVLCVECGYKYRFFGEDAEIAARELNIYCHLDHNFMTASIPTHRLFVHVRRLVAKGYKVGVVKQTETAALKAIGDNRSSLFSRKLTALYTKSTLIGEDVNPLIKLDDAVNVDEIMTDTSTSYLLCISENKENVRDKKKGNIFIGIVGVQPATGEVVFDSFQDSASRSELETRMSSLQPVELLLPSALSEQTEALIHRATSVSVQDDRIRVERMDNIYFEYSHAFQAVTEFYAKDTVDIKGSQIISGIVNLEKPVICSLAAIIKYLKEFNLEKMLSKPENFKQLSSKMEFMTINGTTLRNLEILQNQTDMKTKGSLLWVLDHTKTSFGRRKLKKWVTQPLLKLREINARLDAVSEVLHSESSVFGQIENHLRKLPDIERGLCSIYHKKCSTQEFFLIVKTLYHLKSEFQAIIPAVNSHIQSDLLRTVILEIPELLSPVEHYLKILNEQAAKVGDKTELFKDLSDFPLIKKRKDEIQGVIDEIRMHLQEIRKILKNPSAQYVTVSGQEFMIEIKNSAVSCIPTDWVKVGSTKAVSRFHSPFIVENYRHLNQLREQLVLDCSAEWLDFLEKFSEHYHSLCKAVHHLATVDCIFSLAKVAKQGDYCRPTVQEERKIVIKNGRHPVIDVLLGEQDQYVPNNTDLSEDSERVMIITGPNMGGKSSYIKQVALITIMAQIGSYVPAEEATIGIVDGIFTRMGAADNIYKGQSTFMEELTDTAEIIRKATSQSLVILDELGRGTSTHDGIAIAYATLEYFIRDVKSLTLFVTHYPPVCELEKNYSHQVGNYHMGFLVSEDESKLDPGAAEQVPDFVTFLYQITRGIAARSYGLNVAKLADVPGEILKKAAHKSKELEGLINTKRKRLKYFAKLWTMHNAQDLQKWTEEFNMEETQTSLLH
inactive: [1] -0.032 | volasertib -0.179 | [2] -0.003 | epoxomicin 0.062 | [3] -0.072 | [4] -0.019 | [5] -0.028 | rosiglitazone 0.019 | [6] -0.008 | [7] 0.047 | saracatinib -0.013 | sotrastaurin -0.003 | alvocidib -0.015 | Tubastatin A 0.045 | [8] -0.026 | defactinib 0.015 | rucaparib 0.031 | [9] -0.011 | encorafenib 0.069 | [10] -0.02

MT-ND1 (UniProt P03886)
UniProt P03886, sequence (P03886 whole entry, looked up): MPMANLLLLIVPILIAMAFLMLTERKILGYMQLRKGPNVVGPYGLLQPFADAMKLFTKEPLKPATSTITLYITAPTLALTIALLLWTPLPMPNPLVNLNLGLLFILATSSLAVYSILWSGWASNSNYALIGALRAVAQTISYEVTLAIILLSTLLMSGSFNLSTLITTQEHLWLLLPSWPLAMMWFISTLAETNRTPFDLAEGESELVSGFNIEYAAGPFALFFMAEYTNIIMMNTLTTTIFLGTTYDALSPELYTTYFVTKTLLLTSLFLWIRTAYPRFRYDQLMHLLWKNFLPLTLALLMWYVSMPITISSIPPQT
inactive: [1] -0.157 | volasertib 0.147 | [2] 0.035 | epoxomicin 0.063 | [3] 0.094 | [5] 0.253 | rosiglitazone -0.071 | [6] -0.115 | saracatinib 0.1 | sotrastaurin -0.005 | alvocidib -0.071 | Tubastatin A 0.123 | [8] -0.025 | defactinib -0.068 | rucaparib -0.041 | [9] -0.11 | encorafenib 0.017 | [10] -0.058

MRPS21 (UniProt P82921)
inactive: [1] 0.062 | volasertib -0.008 | [2] 0.063 | epoxomicin 0.064 | [3] -0.052 | [5] 0.058 | rosiglitazone 0.165 | [6] -0.205 | saracatinib -0.193 | sotrastaurin 0.036 | alvocidib -0.095 | Tubastatin A -0.056 | [8] 0.038 | defactinib -0.075 | rucaparib -0.016 | [9] 0.127 | encorafenib 0.045 | [10] -0.075

NME7 (UniProt Q9Y5B8)
UniProt Q9Y5B8, sequence (Q9Y5B8 whole entry, looked up): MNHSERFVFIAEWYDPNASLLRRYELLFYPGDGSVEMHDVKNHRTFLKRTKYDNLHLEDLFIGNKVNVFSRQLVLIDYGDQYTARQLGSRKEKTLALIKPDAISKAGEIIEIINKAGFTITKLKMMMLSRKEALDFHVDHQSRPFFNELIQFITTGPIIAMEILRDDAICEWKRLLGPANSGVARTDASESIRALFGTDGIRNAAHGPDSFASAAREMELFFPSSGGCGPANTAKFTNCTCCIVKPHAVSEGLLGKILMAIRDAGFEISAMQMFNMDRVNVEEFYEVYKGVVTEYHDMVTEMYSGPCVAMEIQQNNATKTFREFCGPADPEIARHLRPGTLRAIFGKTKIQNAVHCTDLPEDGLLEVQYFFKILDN
inactive: [1] -0.014 | epoxomicin -0.072 | [3] -0.033 | [4] -0.044 | [5] -0.045 | rosiglitazone 0.104 | [6] 0.014 | [7] -0.314 | saracatinib -0.109 | sotrastaurin -0.017 | alvocidib -0.117 | Tubastatin A 0.054 | [8] 0.016 | defactinib -0.047 | rucaparib 0.006 | [9] -0.001 | encorafenib 0.086 | [10] -0.006
active: volasertib -0.358

MTHFD1, A0A384N5Y3
inactive: [1] -0.152 | volasertib -0.011 | [2] 0.065 | epoxomicin 0.002 | [4] -0.113 | [5] 0.045 | rosiglitazone 0.023 | [6] -0.084 | [7] -0.081 | saracatinib -0.047 | sotrastaurin 0.025 | alvocidib -0.129 | Tubastatin A 0.032 | defactinib -0.173 | rucaparib -0.039 | [9] -0.004 | encorafenib -0.003 | [10] -0.036

NCBP2AS2 (UniProt Q69YL0)
active: [7] -0.906
inactive: [1] -0.255 | volasertib -0.193 | [2] -0.1 | [3] 0.027 | [4] 0.026 | [5] -0.072 | rosiglitazone -0.063 | [6] 0.049 | saracatinib 0.056 | sotrastaurin 0.215 | alvocidib -0.004 | Tubastatin A -0.064 | [8] -0.005 | defactinib 0.013 | rucaparib -0.03 | [9] -0.081 | encorafenib 0.031 | [10] 0.031

OVCA2 (UniProt Q8WZ82)
inactive: [1] -0.352 | volasertib -0.47 | [2] 0.083 | [4] 0.086 | rosiglitazone -0.033 | [7] -0.116 | rucaparib 0.116 | encorafenib -0.052

MON1A (UniProt Q86VX9)
inactive: [1] -0.11 | volasertib -0.012 | [2] -0.141 | epoxomicin -0.101 | [3] 0.004 | [4] 0.003 | rosiglitazone 0.134 | [6] 0.032 | [7] -0.041 | saracatinib 0.013 | sotrastaurin 0.058 | Tubastatin A 0.047 | [8] -0.103 | rucaparib -0.023 | [9] 0.029 | encorafenib 0.253
